This is a sample that favours compounds with a hit; in the whole collection about 21% have one here.
CHX counter: affects cycloheximide protein synthesis inhibition readout, counter-screen; AID 2314; 300,000 tested, 12% active; cell reporter, cycloheximide protein synthesis inhibition counterscreen; max response, %; in the data active = max response mostly above about 13%, no sharp cut-off; inactive = mostly below about 14%; note: read at 38.3 µM for the half of the compounds with a filed dose; 0% is about no effect
HCMV antiviral: inhibitors of human cytomegalovirus | HFF cells, HCMV-luciferase reporter, 72 h; hits give low values | activity change, negative = inhibition, % at 57.5 µM | 410,000 tested, 4.5% active | AID 1259415; in the data active = activity change below about -60%; inconclusive = no clear call, values can overlap the other calls; inactive = above about -39%; note: % is set by controls: 0 for no effect and ±100 for the full control effect
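Two-dose cell screen: HFF monolayers treated with compounds and infected with luciferase-expressing HCMV at 1 PFU/cell, 72 h at 37C, then lysed for luciferase measurement.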
HCV inhibitor: blocks hepatitis C virus; 340,000 tested, 3.4% active; Potency, µM (highest dose often 41.8 µM), without a hit: top-dose activity change, negative = inhibition, actives largely listed as inhibitors; Huh7.5.1 HCVcc-Cre infection, luciferase reporter, 44 h; note: potency is the fitted concentration of half-maximal effect; % is set by controls: 0 for no effect and ±100 for the full control effect
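Reporter virus HCVcc-Cre (~0.5 moi) infects cells exposed to compound; seeding density 1,000 cells/well with 4 h settling beforehand. Luminescence, 15 sec read, taken 44 h post-infection following a 15 min RT substrate incubation.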
Shiga toxin inh: blocks Shiga toxin action in Vero cells; 290,000 tested, 9.2% active; Vero cells, Shiga toxin protein synthesis inhibition reporter; inhibition, % at 38.7 µM; in the data active = inhibition mostly above about 28%, no sharp cut-off; inactive = mostly below about 43%; note: 0% is about no effect
Pf growth 48h: P. falciparum growth inhibition at 48 hours (one generation). P. falciparum luciferase growth in erythrocytes, 48 h. Potency, µM (top dose mostly 28.7 µM), for inactives: top-dose activity change, negative = inhibition, hits mostly inhibitors. 310,000 tested, 5.9% active; note: potency is the fitted concentration of half-maximal effect; % is set by controls: 0 for no effect and ±100 for the full control effect
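Compounds are pin-transferred into medium, infected erythrocytes (2% hematocrit, 0.1% parasitemia final) are added, and plates sit one parasite generation at 37 C in 5% CO2. Detection reagent is then added and luminescence measured.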
Pf growth 96h: P. falciparum growth inhibition at 96 hours; Potency, µM (series often up to 28.7 µM), without a hit: at the highest dose activity change, negative = inhibition, most hits filed as inhibitors; 320,000 tested, 6.9% active; P. falciparum luciferase reporter growth, 96 h; AID 504834; note: potency is the fitted concentration of half-maximal effect; % is set by controls: 0 for no effect and ±100 for the full control effect
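Two-generation exposure (96 h) targets delayed-death phenotype. Reporter parasites carrying integrated firefly luciferase, in red cells at 2% hematocrit and 0.05% parasitemia final, kept at 37 C, 5% CO2; luminescence loss indicates inhibition.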
* hit, by the source's call; ? = inconclusive; . = not tested or not shown; ! = not active in a repeat; [ ] = dose if it differs, or a comment. Unless noted, calls come from the whole dose curve; as a rule, active = well fitted inhibition curve with a large enough effect; inconclusive = small, poorly fitted or top-dose-only effect, or another doubt; inactive = no such curve, though single readings can be large or run the other way.

SMILES	CHX counter	HCMV antiviral	HCV inhibitor	Shiga toxin inh	Pf growth 48h	Pf growth 96h
CC(C)c1ccc(/C=C/C(=O)NCCC2=CCCCC2)cc1	17*	34	?	17	10%	153%
CCCCCCCCCCCCCCCC[n+]1ccccc1	.	-98*	3.2µM*	.	3.8µM*	1.5µM*
CN1/C(=C\C(=S)Nc2ccccc2)C(C)(C)c2ccccc21	-2	-71*	?	3	?	?
O=C(c1ccco1)N1CCN(Cc2cc(=O)c(OCc3ccccc3Cl)co2)CC1	.	4	1%	.	?	?
O=C(Cc1ccccc1)N/N=C/c1cc2c(cc1Cl)OCO2	35*	?	-25%	85*	52%	81%
CCOc1ccccc1NC(=O)CN(c1ccc(OC)cc1)S(=O)(=O)c1c(C)noc1C	-5	-39	?	-12	9.3µM*	?
Cc1ccc(C)c(CC(=O)N2CCCC(c3cc(C(=O)NCc4cccnc4)no3)C2)c1 (centres undefined)	.	13	.	.	.	.
Cc1ccc(-n2nc3c(=O)n(CC(=O)NCCc4ccc(Cl)cc4)nc(C)c3c2C)cc1	10	?	?	-6	20%	0.93µM*
CCOC(=O)c1c(C)nc2c(c1-c1ccccc1)C(=O)c1ccccc1-2	-2	-101*	?	-8	2%	-12%
COc1ccccc1CNc1ncnc2c1cnn2-c1ccc(C)cc1	.	-28	.	.	.	.
Cc1c(C=O)c(C=O)c(C)n1Cc1ccccc1	-4	-81*	?	-10	.	5.2µM*
COCC(=O)Nc1ccc(OCc2ccccc2)cc1	38*	94	0%	61*	46%	-1%
CN1CCN(c2nc(-c3ccc(Cl)cc3)cc(=O)[nH]2)CC1	-3	12	-4%	-1	-5%	?
CCSc1nnc2c(n1)OC(CC)N(C(C)=O)c1ccccc1-2 (centres undefined)	.	11	.	.	.	.
Cc1ccccc1OCC(=O)Nc1ccccc1-c1ccccc1	18*	?	?	42*	-54%	?
CCN(CC)S(=O)(=O)c1ccc(C)c(NC(=S)NC2CCCCC2)c1	-4	-22	1%	-4	15µM*	?
C[C@@H]1CN([C@H](C)CO)C(=O)c2cc(C#CC3CC3)cnc2O[C@H]1CN(C)S(C)(=O)=O	.	3	.	.	.	.
COc1ccc(Cc2nc3ccc(C(=O)NCCc4ccncc4)cc3o2)cc1OC	15	-12	-7%	1	-8%	42%
Cc1cc(C)cc(C(=O)NN2CCOCC2)c1	1	19	7%	-15	0%	?
COc1ccccc1N1CCN(C(=O)c2c(C)cc(=O)oc2C)CC1	4	-23	9%	23	7%	.
Cc1ccc(OCC(=O)N(C)CC(=O)Nc2ccccc2Cl)c([N+](=O)[O-])n1	.	-84*	-2%	.	-1%	-30%
COc1ccc(OC)c(NC(=O)Nc2ccc3c(c2)OCO3)c1	15*	-10	-21%	56*	-11%	37%
O=C(CCNS(=O)(=O)c1ccccc1)N1CCCCCC1	32*	42	16%	47	42%	?
Cc1cnc(NC(=O)Nc2ccc(OCc3ccccc3)cc2)c(Br)c1	16*	18	?	26	23%	2%
Cc1cccnc1NC(=O)Nc1cccs1	24	8	4%	35	.	36%
SMILES	CHX counter	HCMV antiviral	HCV inhibitor	Shiga toxin inh	Pf growth 48h	Pf growth 96h
Cc1cccc(C(=O)OCC(=O)NCc2cccs2)c1	5	-9	9%	-5	16%	17%
Fc1ccc(-c2cn3cc(Cc4ccccc4)sc3n2)cc1	.	-66*	.	.	.	.
CCN(CC)S(=O)(=O)c1cccc(C(=O)N/N=C/c2ccc([N+](=O)[O-])o2)c1	11	-61*	?	21	?	4.1µM*
COc1ccc(C(=O)Nc2cccc(/C(C)=N\NC(=O)c3ccoc3C)c2)cc1OC	45*	106	?	60*	-16%	-5%
CCN(C(=O)COC(=O)c1nccnc1N)c1cccc2ccccc12	.	16	-13%	.	.	.
O=C(NCCc1ccccc1)C1Cc2c(-c3ccccc3)ccnc2O1 (centres undefined)	.	1	.	.	.	.
C[C@@H]1NC(=O)[C@H](CCCN=C(N)N)NC(=O)c2cc([N+](=O)[O-])cc(I)c2NCCC[C@@H](C(N)=O)NC1=O	-1	-5	7.9µM*	-8	24%	0%
CCCC(=O)Nc1sc2c(c1C(=O)OC)C(C(=O)OC)CC2 (centres undefined)	6	27	?	-7	-7%	0%
CC/C(=N/N=C(\CC)c1ccccc1)c1ccccc1	9	-40	3%	21	-10%	?
COc1ccc(CN(C(=O)/C=C/c2ccccc2Cl)C2CCS(=O)(=O)C2)cc1 (centres undefined)	34*	-26	-13%	54	0%	-4%
COc1ccc(CSc2nc(CSC)cc(N3CCOCC3)n2)cc1	5	42	-19%	-7	12µM*	?
CN(C)c1cccc(C(=O)OCC(=O)Nc2ccccc2-c2ccccc2)c1	-3	9	?	6	?	?
Cc1cc2[nH]c(=O)c(=O)[nH]c2cc1S(=O)(=O)NC1CCC(C)CC1 (centres undefined)	10	?	19%	2	?	0%
COc1ccccc1NC(=O)CSc1ccc(-c2sc(C)nc2C)nn1	.	43	.	.	.	.
CC(C)c1ccc(N2C(=O)/C(=C/N(C)C)SC2=S)cc1	3	-60*	-3%	4	?	10%
CC(CCc1ccccc1)NC(=O)CCCn1ncn2c(cc3occc32)c1=O (centres undefined)	2	-26	-1%	5	?	?
COC(=O)c1cc(=O)nc(NN=C(C)C)s1	.	-9	.	.	.	.
Cc1ccc(OP(N)(=O)Oc2ccc(C)cc2)cc1	7	0	-2%	42	?	5.9µM*
CCN(CC)CCCNC(=O)c1nn2c(C(F)(F)F)cc(-c3ccccc3)nc2c1Cl	-4	0	4µM*	-28	0%	?
O=C(CCSc1nnc(-c2ccco2)o1)N1CCOCC1	17	-17	5%	52	10%	97%
CCc1cc2c(=O)c(-c3ccc4c(c3)OCCO4)coc2cc1OC(=O)c1ccco1	38*	-34	10µM*!	93*	8%	.
CCN1C(=O)[C@H]2[C@@H](c3ccc(-c4ccc(Cl)c(Cl)c4)c(OC)c3)N[C@@](Cc3ccccc3)(C(=O)OC)[C@H]2C1=O	.	34	-14%	.	2.9µM*	3.7µM*
C=CCN1C2CCCC1CC(NC(=S)Nc1ccc(Cl)cc1)C2 (centres undefined)	-6	-22	?	-17	?	29%
CC(=O)c1cccc(NC(=O)C2CCN(S(=O)(=O)c3ccc4c(c3)oc(=O)n4C)CC2)c1	.	-12	.	.	.	.

Screening data (PubChem)
